Here are results for 39 compounds from PubChem BioAssay (Tox21).

Several values for one entry are separate records, joined by “and”; a condition that tells them apart may be missing. Equal entries are not always repeated. Results filed as inconclusive are left out. A call without a number means that no potency is given here. Activity calls are given as the source filed them. Calls follow the shape of the full dose curve.
Also: nearly all actives have a fitted effect of over 45% in size.
Potency is read from the fitted curve at half-maximal effect.

A short description of the first experiment: p53 small molecule agonists, cell-based qHTS assay with human liver microsomes: qHTS cell viability counter screen (AID 1963579). Particulars: p53RE-bla HCT-116 viability, ATP luminescence, 16 h, HLM; series mostly up to 66 µM. A digest of the protocol:
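Viability of p53RE-bla cells is measured as CellTiter-Glo luminescence following a 16 h, 37 C incubation with compound, liver microsomes from human donors and NADPH.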
Background: qHTS replaces the single test concentration by a dilution series.
For `Cc1ccc(N)cc1O`, the Potency was 40.8 µM (active).

Consider `CCCCCCOC(=O)c1ccc(O)cc1`, for which the Potency result is “inactive”.

Take `CCN(CC)CCCC(C)Nc1ccnc2cc(Cl)ccc12` (stereo not drawn): the activity change, negative = cytotoxicity was 1.38% [at 5.99 µM] (inactive) and -6.37% [at 13.5 µM] (inactive).

In the case of `CCCCCCC(C)OC(=O)COc1nc(F)c(Cl)c(N)c1Cl` (stereo not drawn), the Potency result was “inactive”.

For `CCCCCCOc1ccccc1C(N)=O`, the Potency result is “inactive”.

As to `CCC(CN)=C(c1ccccc1)c1ccccc1`, the Potency entry was “inactive”.

For the compound `CCOC(=O)c1ccccc1OC`, the Potency entry is “inactive”.

In the case of `CC1(O)CSC(C)(O)CS1` (stereo not drawn), the Potency entry was “inactive”.

`CC(=O)NCCCS(=O)(=O)O`: the Potency result was “inactive”.

On to `OCCN1CCN(CCCN2c3ccccc3Sc3ccc(Cl)cc32)CC1`, for which the Potency entry is “inactive”.

`Nc1cccnc1N`: the Potency result is “inactive”.

With `O=C(O)[C@@H]1CSCN1`, the Potency entry is “inactive”.

As to `O=[N+]([O-])c1ccc(O)cc1`, the Potency entry was “inactive”.

`Cc1ccc(N/N=c2\c(=O)cc/c(=N\Nc3ccc(S(=O)(=O)O)cc3)c2=O)c(C)c1`: the Potency result is “inactive”.

Regarding `CC(C)(C)c1ccc(C(=O)O)cc1`, the Potency result is “inactive”.

Consider `CCOC(=O)COc1ccc2c(C)c(CCN(CC)CC)c(=O)oc2c1Cl`, for which the Potency entry was “inactive”.

With `O=[N+]([O-])c1ccc(O/N=C/c2cc(Br)c(O)c(Br)c2)c([N+](=O)[O-])c1`, the Potency result is “inactive”.

Turning to `CC(C)c1ccc2ncccc2c1`, the Potency entry was “inactive”.

As to `CCc1ccc(O)c(C(C)(C)C)c1`, the Potency entry is “inactive”.

Regarding `C=C1C(=C/C=C2\CCC[C@]3(C)[C@@H]([C@H](C)/C=C/[C@@H](O)C4CC4)CC[C@@H]23)C[C@@H](O)C[C@@H]1O`, the Potency result was “inactive”.

Consider `C[C@@H](c1ncncc1F)C(O)(Cn1cncn1)c1ccc(F)cc1F` (stereo partly drawn), for which the Potency entry was “inactive”.

Regarding `O=C(O)Cn1cnnn1`, the Potency result is “inactive”.

On to `O=C(CC(=O)C(F)(F)F)c1ccccc1`, for which the Potency result is “inactive”.

With `CN1CCCN(C(c2ccccc2)c2ccc(Cl)cc2)CC1` (stereo not drawn), the Potency entry is “inactive”.

On to `NCCc1cnc[nH]1`, for which the Potency result is “inactive”.

`CO[C@@]12[C@H](COC(N)=O)C3=C(C(=O)C(C)=C(N)C3=O)N1C[C@@H]1N[C@@H]12`: the Potency result was “inactive”.

Take `CCN(CC)CCOC(=O)C1(C2CCCCC2)CCCCC1`: the Potency entry is “inactive”.

In the case of `CCOc1cccc(-n2cc(C(=O)N3CCN(c4cc(C(=O)O)c5ccccc5c4)CC3)nc2-c2ccc(C)cc2)c1`, the Potency is 17.4 µM (active).

Turning to `OC(CCN1CCCCC1)(c1ccccc1)C1CC2C=CC1C2` (stereo not drawn), the Potency entry was “inactive”.

In the case of `O=C(/C=C/c1ccccc1)NCCO`, the Potency result is “inactive”.

As for `CC(C)C=O`, the Potency result is “inactive”.

Another experiment in a line: p53 small molecule agonists, cell-based qHTS assay with rat liver microsomes: qHTS cell viability counter screen (AID 1963580). Particulars: p53RE-bla HCT-116 + rat microsomes, ATP viability, 16 h; series mostly up to 66 µM. A digest of the protocol:
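Intracellular ATP, by CellTiter-Glo luminescence, defines viability. HCT-116 p53RE-bla cells, 4,000 per well, were compound-treated in the presence of rat liver microsomes and NADPH for 16 h at 37 C.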
As to `Cc1ccc(N)cc1O`, the Potency result is “inactive”.

Take `CCCCCCOC(=O)c1ccc(O)cc1`: the Potency result was “inactive”.

In the case of `CCN(CC)CCCC(C)Nc1ccnc2cc(Cl)ccc12` (stereo not drawn), the activity change, negative = cytotoxicity was 0.0381% [at 5.99 µM] (inactive) and -13.2% [at 13.5 µM] (inactive).

Turning to `CCCCCCC(C)OC(=O)COc1nc(F)c(Cl)c(N)c1Cl` (stereo not drawn), the Potency entry is “inactive”.

Turning to `CCC(CN)=C(c1ccccc1)c1ccccc1`, the Potency result was “inactive”.

In the case of `CCOC(=O)c1ccccc1OC`, the Potency result is “inactive”.

In the case of `CC1(O)CSC(C)(O)CS1` (stereo not drawn), the Potency result is “inactive”.

Consider `CC(=O)NCCCS(=O)(=O)O`, for which the Potency result was “inactive”.

Regarding `OCCN1CCN(CCCN2c3ccccc3Sc3ccc(Cl)cc32)CC1`, the Potency entry was “inactive”.

`Nc1cccnc1N`: the Potency entry is “inactive”.

Regarding `O=C(O)[C@@H]1CSCN1`, the Potency entry was “inactive”.

On to `O=[N+]([O-])c1ccc(O)cc1`, for which the Potency entry was “inactive”.

Take `Cc1ccc(N/N=c2\c(=O)cc/c(=N\Nc3ccc(S(=O)(=O)O)cc3)c2=O)c(C)c1`: the Potency result was “inactive”.

For `CC(C)(C)c1ccc(C(=O)O)cc1`, the Potency result was “inactive”.

`O=[N+]([O-])c1ccc(O/N=C/c2cc(Br)c(O)c(Br)c2)c([N+](=O)[O-])c1`: the Potency entry was “inactive”.

With `NC(N)=NN=C(/C=C/c1ccc([N+](=O)[O-])o1)/C=C/c1ccc([N+](=O)[O-])o1`, the Potency result is “inactive”.

In the case of `CC(C)c1ccc2ncccc2c1`, the Potency result was “inactive”.

With `CC[C@@]1(O)C(=O)OCc2c1cc1n(c2=O)Cc2cc3c(CN(C)C)c(O)ccc3nc2-1`, the Potency result was “inactive”.

Turning to `C[C@@H](c1ncncc1F)C(O)(Cn1cncn1)c1ccc(F)cc1F` (stereo partly drawn), the Potency result is “inactive”.

As to `O=C(O)Cn1cnnn1`, the Potency entry is “inactive”.

For the compound `NC(N)=N/N=C/c1c(Cl)cccc1Cl`, the Potency entry was “inactive”.

Take `CN1C[C@H]2c3ccccc3Oc3ccc(Cl)cc3[C@@H]2C1`: the Potency result was “inactive”.

As to `CN1CCCN(C(c2ccccc2)c2ccc(Cl)cc2)CC1` (stereo not drawn), the Potency result is “inactive”.

With `NCCc1cnc[nH]1`, the Potency result is “inactive”.

For `CCOC(=O)[C@H](CCc1ccccc1)N[C@H]1CCc2ccccc2N(CC(=O)O)C1=O`, the Potency entry was “inactive”.

For the compound `Oc1ccc(-c2ccccc2)c(Cl)c1`, the Potency entry is “inactive”.

On to `CCN(CC)CCOC(=O)C1(C2CCCCC2)CCCCC1`, for which the Potency entry was “inactive”.

In the case of `CCOc1cccc(-n2cc(C(=O)N3CCN(c4cc(C(=O)O)c5ccccc5c4)CC3)nc2-c2ccc(C)cc2)c1`, the Potency was 24.6 µM (active).

For the compound `OC(CCN1CCCCC1)(c1ccccc1)C1CC2C=CC1C2` (stereo not drawn), the Potency result was “inactive”.

Take `O=C(/C=C/c1ccccc1)NCCO`: the Potency result is “inactive”.

As for `CC(C)C=O`, the Potency entry is “inactive”.

A further experiment is described as follows: p53 small molecule agonists, cell-based qHTS assay: qHTS cell viability counter screen (AID 1963581). The following applies: p53RE-bla HCT-116 viability, ATP luminescence, 16 h; series mostly up to 66 µM. In outline:
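Compounds are pinned onto HCT-116 p53RE-bla cells and left 16 h at 37 C. Following the reporter FRET read, ATP is quantified by CellTiter-Glo luminescence after 30 min at room temperature.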
Regarding `CC(=O)[C@]1(O)Cc2c(O)c3c(c(O)c2[C@@H](O[C@H]2C[C@H](N)[C@H](O)[C@H](C)O2)C1)C(=O)c1ccccc1C3=O`, the Potency result was “inactive”.

Take `CCN(CC)CCCC(C)Nc1ccnc2cc(Cl)ccc12` (stereo not drawn): the activity change, negative = cytotoxicity is -9.2% [at 5.99 µM] (inactive) and -2.12% [at 13.5 µM] (inactive).

In the case of `CCCCCCOc1ccccc1C(N)=O`, the Potency result is “inactive”.

For the compound `CCC(CN)=C(c1ccccc1)c1ccccc1`, the Potency entry is “inactive”.

For the compound `CCOC(=O)c1ccccc1OC`, the Potency result was “inactive”.

Turning to `CC1(O)CSC(C)(O)CS1` (stereo not drawn), the Potency result was “inactive”.

Turning to `CC(=O)NCCCS(=O)(=O)O`, the Potency entry was “inactive”.

On to `OCCN1CCN(CCCN2c3ccccc3Sc3ccc(Cl)cc32)CC1`, for which the Potency entry is “inactive”.

Consider `Nc1cccnc1N`, for which the Potency entry was “inactive”.

Turning to `O=C(O)[C@@H]1CSCN1`, the Potency entry was “inactive”.

In the case of `O=[N+]([O-])c1ccc(O)cc1`, the Potency entry was “inactive”.

For `Cc1ccc(N/N=c2\c(=O)cc/c(=N\Nc3ccc(S(=O)(=O)O)cc3)c2=O)c(C)c1`, the Potency entry was “inactive”.

For the compound `CC(C)(C)c1ccc(C(=O)O)cc1`, the Potency entry is “inactive”.

Take `NC(N)=NN=C(/C=C/c1ccc([N+](=O)[O-])o1)/C=C/c1ccc([N+](=O)[O-])o1`: the Potency was 17.8 µM (active).

As for `CC(C)c1ccc2ncccc2c1`, the Potency result is “inactive”.

Turning to `CCOC(=O)COc1ccc2c(c1)CC(NCC(O)c1cccc(Cl)c1)CC2` (stereo not drawn), the Potency entry is “inactive”.

Turning to `CCc1ccc(O)c(C(C)(C)C)c1`, the Potency entry is “inactive”.

As to `C=C1C(=C/C=C2\CCC[C@]3(C)[C@@H]([C@H](C)/C=C/[C@@H](O)C4CC4)CC[C@@H]23)C[C@@H](O)C[C@@H]1O`, the Potency result is “inactive”.

With `C[C@@H](c1ncncc1F)C(O)(Cn1cncn1)c1ccc(F)cc1F` (stereo partly drawn), the Potency result is “inactive”.

For `O=C(O)Cn1cnnn1`, the Potency entry was “inactive”.

For the compound `NC(N)=N/N=C/c1c(Cl)cccc1Cl`, the Potency result is “inactive”.

Turning to `O=C(CC(=O)C(F)(F)F)c1ccccc1`, the Potency entry is “inactive”.

Take `CN1C[C@H]2c3ccccc3Oc3ccc(Cl)cc3[C@@H]2C1`: the Potency result was “inactive”.

Turning to `NCCc1cnc[nH]1`, the Potency result was “inactive”.

Consider `CO[C@@]12[C@H](COC(N)=O)C3=C(C(=O)C(C)=C(N)C3=O)N1C[C@@H]1N[C@@H]12`, for which the Potency result is “inactive”.

Consider `CCOC(=O)[C@H](CCc1ccccc1)N[C@H]1CCc2ccccc2N(CC(=O)O)C1=O`, for which the Potency entry was “inactive”.

For the compound `Oc1ccc(-c2ccccc2)c(Cl)c1`, the Potency entry is “inactive”.

`CCOc1cccc(-n2cc(C(=O)N3CCN(c4cc(C(=O)O)c5ccccc5c4)CC3)nc2-c2ccc(C)cc2)c1`: the Potency was 24.6 µM (active).

`OC(CCN1CCCCC1)(c1ccccc1)C1CC2C=CC1C2` (stereo not drawn): the Potency result was “inactive”.

As to `O=C(/C=C/c1ccccc1)NCCO`, the Potency entry was “inactive”.

As for `CC(C)C=O`, the Potency result is “inactive”.
